The source made the active and inactive calls.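 The calls were made as follows, unless noted: active = fluorescence slope higher than the sample average by over 3 SD (cut at about -0.22 in these data, passing the limit was not always enough); inactive = the rest.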
Experiments:
[1] = inhibitors of TNFa-induced NFkB p65 translocation, primary screen, imaging, HUVEC, MLSMR starter and 10KST1 sets (AID 438;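 active = inhibition above 20% together with a positive visual image hit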;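 also: compound added about 3h40 before a 20 min TNFalpha stimulation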;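 as to inhibition: signal is the nuclear over cytoplasmic p65 intensity ratio per well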); details: HUVEC TNFa-induced p65 nuclear translocation; cell count: measured here: nuclei count (cytotoxicity indicator), at 2.08 µM; inhibition: at 2 µM, stronger effect = higher value, 0% TNFa-plus-vehicle, 100% no-TNFa wells
[2] = reduction of polyQ htt aggregates in cells – imaging, exon1htt(103Q)mCFP cells, high-content imaging, primary screen (AID 483;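 active = visual image review flags a hit and inhibition of aggregation exceeds 20%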;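 also: compound exposure lasted 3 days before fixation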;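 as to nuclei count: percent of the per-plate median nuclei count of sample wells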); details: exon1htt(103Q)mCFP cell line, aggregate imaging, at 2 µM; inhibition of aggregation: stronger effect = higher value; nuclei count: measured here: cell count, toxicity
[3] = endothelial E-selectin expression blockers – imaging, HUVEC, immunofluorescence, MLSMR starter and 10KST1 sets, primary screen (AID 487;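 active = visually confirmed hit in the image check and inhibition above 20%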;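 as to inhibition: signal is fraction of cell area covered by stained E-selectin grains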;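 as to nuclei count: 100% = median nuclei count of all wells on the same plate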); details: HUVEC TNFalpha-induced E-selectin immunofluorescence imaging, at 2 µM; inhibition: stronger effect = higher value; nuclei count: measured here: cell number, toxicity
[4] = molecular target: Voltage-gated potassium channel subunit beta-2 (Rattus norvegicus) (UniProt P62483); assay: inhibitors of rat Kvbeta2 reductase activity – biochemical, NADPH fluorescence, primary screen (AID 622); details: recombinant KvBeta, 4-cyanobenzaldehyde reduction, at 10 µM, stronger effect = higher value;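 also: slope of raw intensity against log time taken from 70 to 1610 s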
[5] = molecular target: Voltage-gated potassium channel subunit beta-2 (Rattus norvegicus) (UniProt P62483); assay: enhancers of rat Kvbeta2 NADPH turnover – biochemical, NADPH fluorescence, primary screen (AID 623;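 active = NADPH fluorescence slope more negative than the mean of all samples by about 3 SD, 99.7% confidence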;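 also: fluorescence intensity change per second fitted from 20 to 320 s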); details: Recombinant KvBeta, NADPH fluorescence decrease slope, 10 min; at 10 µM; stronger effect = lower value
[6] = molecular target: Alpha-2C adrenergic receptor (Homo sapiens) (UniProt P18825); assay: compounds altering alpha2C-coupled GIRK flux – cell-based, HEK293 alpha2C/GIRK1/2, thallium flux, primary screen (AID 624;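 active = fluorescence slope after compound addition differing from the mean of all screened samples at 99.7% confidence, in either direction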;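 also: slope of fluorescence ratio to pre-addition baseline per second over 15 to 24 s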); details: thallium flux BTC fluorescence, at 10 µM, actives lie on both sides
[7] = blockers of RIG-like receptor reporter activation – cell-based, Sendai virus stimulus, luciferase, 10K MLSCN set, TLR/RLR signaling modifier project, primary screen (AID 602276;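 active = inhibition at or above 50% at 10 µM; inactive = inhibition below 50%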;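 also: firefly luciferase from ISG56 promoter only with Renilla not read in this screen; 0% = Sendai virus plus DMSO and 100% = medium plus DMSO without virus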); details: HEK293 RL24 IRF3 luciferase reporter, at 10 µM, stronger effect = higher value
[8] = TLR3 IRF3 reporter activation blockers – cell-based, poly I:C stimulus, luciferase, 10K MLSCN set, primary screen (AID 602277;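 active = inhibition of the reporter signal at or above 50%; inactive = inhibition below 50%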); details: HEK293-TLR3 RL24 IRF3 luciferase reporter, at 10 µM, stronger effect = higher value

Chain of Alpha-2C adrenergic receptor (Homo sapiens) (P18825 whole entry, looked up): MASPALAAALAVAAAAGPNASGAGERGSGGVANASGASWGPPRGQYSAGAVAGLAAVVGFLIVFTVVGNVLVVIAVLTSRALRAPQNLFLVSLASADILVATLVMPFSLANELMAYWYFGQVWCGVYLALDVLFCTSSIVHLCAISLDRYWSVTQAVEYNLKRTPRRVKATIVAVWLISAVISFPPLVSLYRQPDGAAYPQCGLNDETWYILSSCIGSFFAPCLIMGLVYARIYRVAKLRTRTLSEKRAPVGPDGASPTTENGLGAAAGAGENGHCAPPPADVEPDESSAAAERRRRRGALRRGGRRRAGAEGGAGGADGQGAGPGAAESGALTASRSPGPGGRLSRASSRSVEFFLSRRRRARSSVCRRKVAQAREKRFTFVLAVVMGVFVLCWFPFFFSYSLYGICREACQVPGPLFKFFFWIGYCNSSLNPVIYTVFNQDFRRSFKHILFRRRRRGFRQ
Chain of Voltage-gated potassium channel subunit beta-2 (Rattus norvegicus) (P62483 whole entry, looked up): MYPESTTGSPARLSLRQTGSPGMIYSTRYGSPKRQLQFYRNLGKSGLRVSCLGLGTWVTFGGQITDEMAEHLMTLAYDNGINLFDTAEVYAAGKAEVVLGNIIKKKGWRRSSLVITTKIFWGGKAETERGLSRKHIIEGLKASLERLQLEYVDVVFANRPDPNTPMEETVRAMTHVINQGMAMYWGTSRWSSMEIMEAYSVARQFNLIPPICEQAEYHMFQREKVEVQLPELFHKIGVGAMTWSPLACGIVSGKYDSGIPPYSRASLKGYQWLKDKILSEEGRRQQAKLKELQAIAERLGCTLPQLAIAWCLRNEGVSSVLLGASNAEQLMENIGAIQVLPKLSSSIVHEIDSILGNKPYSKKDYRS

Structure (SMILES) | cell count [1] | inhibition [1] | inhibition of aggregation [2] | nuclei count [2] | inhibition [3] | nuclei count [3] | fluorescence slope [4] | NADPH fluorescence slope [5] | slope [6] | inhibition [7] | inhibition [8]
O=S(NCc1ccco1)C12CC3CC(CC(C3)C1)C2 (stereo not drawn) | 426 | 12.5% (inactive) | 1.2% (inactive) | 102% | -2.2% (inactive) | 101% | -0.582 (inactive) | -2e-07 (inactive) | 0.00485 (inactive) | -5.22% (inactive) | 0.485% (inactive)
COc1ccccc1NC(=O)CSc1nnc(-c2ccncc2)n1CC1CCCO1 (stereo not drawn) | 626 | 20.6% (inactive) | -8.1% (inactive) | 92.8% | 25.2% (inactive) | 100% | -0.462 (inactive) | -1.1e-06 (inactive) | 0.00619 (inactive) | 14.4% (inactive) | 98.5% (active)
Cc1cc(C)c2c(n1)nn1c(N3CCN(c4cccc(Cl)c4)CC3)cc(C)nc21 | 458 | -7.1% (inactive) | 3.7% (inactive) | 97.9% | -60.1% (inactive) | 130% | -0.303 (inactive) | 1.1e-05 (inactive) | 0.00567 (inactive) | 9.81% (inactive) | 21.4% (inactive)
O=C(CNCC1CCCO1)Nc1ccccc1-n1cccc1 (stereo not drawn) | 671 | -11.4% (inactive) | 1.7% (inactive) | 90.8% | -127% (inactive) | 127% | -0.291 (inactive) | -4.7e-05 (inactive) | 0.00473 (inactive) | 2.08% (inactive) | 15% (inactive)
Cc1nn(C)cc1NC(=O)CCSc1nc(-c2ccco2)cc(C(F)(F)F)n1 | 452 | -13.9% (inactive) | -12.3% (inactive) | 107% | 35.1% (inactive) | 106% | -0.615 (inactive) | -1.6e-06 (inactive) | 0.00399 (inactive) | -8.54% (inactive) | -43.3% (inactive)
CCNC(=O)CC1C(=O)N(c2ccccc2)C(=O)N1CCC(C)C (stereo not drawn) | 339 | 2.8% (inactive) | 3.6% (inactive) | 104% | -62.6% (inactive) | 97.9% | -0.512 (inactive) | -3.8e-05 (inactive) | 0.00552 (inactive) | 8.08% (inactive) | 31.4% (inactive)
O=C(NCc1ccc2c(c1)OCO2)C1CCC(CNS(=O)(=O)c2ccccc2)CC1 (stereo not drawn) | 316 | 8.9% (inactive) | -31.1% (inactive) | 111% | -4.9% (inactive) | 116% | -0.489 (inactive) | 1.3e-05 (inactive) | 0.00655 (inactive) | 11.6% (inactive) | 26.6% (inactive)
O=C(CN1CCN(c2ccccn2)CC1)N1c2ccccc2CCc2ccccc21 | 568 | 3.3% (inactive) | -0.5% (inactive) | 103% | 46.8% (inactive) | 99.5% | -0.341 (inactive) | -5.2e-05 (inactive) | 0.0046 (inactive) | 13% (inactive) | 15.9% (inactive)
Cc1ccc(C(c2nnnn2CCC(C)C)N2CCN(C)CC2)cc1 (stereo not drawn) | 417 | 1% (inactive) | 8.9% (inactive) | 73.1% | -73.9% (inactive) | 108% | -0.598 (inactive) | -4.8e-05 (inactive) | 0.00252 (inactive) | 13.9% (inactive) | -3.3% (inactive)
COCCn1c(SCC(=O)Nc2ccc3c(c2)OCCO3)nc2c(c1=O)SC(C)C2 (stereo not drawn) | 715 | -4.4% (inactive) | -19.9% (inactive) | 106% | -36.9% (inactive) | 116% | -0.413 (inactive) | 3.3e-05 (inactive) | 0.00496 (inactive) | -10.2% (inactive) | -0.542% (inactive)
Cc1cccc(C2c3c(n(C)c(=O)n(C)c3=O)N=C3c4ccccc4C(=O)C32)c1 (stereo not drawn) | 323 | -5.6% (inactive) | 6.9% (inactive) | 102% | -348% (inactive) | 113% | -0.383 (inactive) | 2.2e-05 (inactive) | 0.00343 (inactive) | 16% (inactive) | 3.75% (inactive)
O=C(CSc1nnc(COc2ccc(Cl)cc2)o1)OC1CCCCC1 | 530 | -5.9% (inactive) | -7.1% (inactive) | 119% | 9.7% (inactive) | 103% | -0.524 (inactive) | -5.9e-07 (inactive) | 0.00539 (inactive) | 1.22% (inactive) | -1.92% (inactive)
CCOC(=O)c1cnc(C(C)(C)C)[nH]c1=O | 328 | -6.5% (inactive) | -6.3% (inactive) | 109% | -109% (inactive) | 142% | -0.318 (inactive) | -4.2e-05 (inactive) | 0.00422 (inactive) | 10.2% (inactive) | 17.4% (inactive)
CCN1CCCC1CNC(=O)CS(=O)(=O)Cc1nc(-c2ccccc2C)oc1C (stereo not drawn) | 834 | -0.6% (inactive) | 3.2% (inactive) | 104% | -87.9% (inactive) | 126% | -0.511 (inactive) | -3e-05 (inactive) | 0.00452 (inactive) | 5.3% (inactive) | 46.5% (inactive)
CCCCn1c(=O)[nH]c(=O)c2c1nc(-c1ccncc1)n2CCOC | 542 | -15.4% (inactive) | -7.3% (inactive) | 107% | -19.9% (inactive) | 138% | -0.446 (inactive) | -4.3e-05 (inactive) | 0.00406 (inactive) | 0.301% (inactive) | 33.4% (inactive)
CC1CC(=O)c2cnc(NCC3CCCO3)nc2C1 (stereo not drawn) | 613 | 13.9% (inactive) | -14% (inactive) | 106% | 12.9% (inactive) | 107% | -0.404 (inactive) | -2.9e-05 (inactive) | 0.00446 (inactive) | 6.29% (inactive) | -1.06% (inactive)
CCCCN=CC1=C(O)C(C(=O)OC)C(C)(C)CC1=O (stereo not drawn) | 390 | -4.3% (inactive) | 10.6% (inactive) | 106% | -21.7% (inactive) | 123% | -0.392 (inactive) | -6.2e-07 (inactive) | 0.0055 (inactive) | -0.949% (inactive) | -9.49% (inactive)
Cc1csc(NC(=O)C2CCCO2)n1 (stereo not drawn) | 725 | -11.4% (inactive) | -7.3% (inactive) | 101% | -133% (inactive) | 134% | -0.494 (inactive) | -5.6e-05 (inactive) | 0.00887 (inactive) | -2.56% (inactive) | 17.7% (inactive)
COCCn1nnnc1C(c1cc2cc(OC)ccc2[nH]c1=O)N1CCC(Cc2ccccc2)CC1 (stereo not drawn) | 247 | -3.5% (inactive) | -2.5% (inactive) | 88.5% | -39.9% (inactive) | 117% | -0.359 (inactive) | 1.6e-05 (inactive) | 0.00322 (inactive) | 14.4% (inactive) | 30.6% (inactive)
CCc1nc2sc(C)c(C)c2c(=O)n1CCO | 396 | 7.2% (inactive) | 10.8% (inactive) | 81.4% | -64.6% (inactive) | 103% | -0.422 (inactive) | 1.1e-05 (inactive) | 0.00292 (inactive) | 5.69% (inactive) | 32% (inactive)
CCC(=O)Nc1cc2nn(-c3ccccc3)nc2cc1Cl | 442 | -2.1% (inactive) | 7.1% (inactive) | 105% | -94.2% (inactive) | 255% | -0.413 (inactive) | -5.9e-07 (inactive) | 0.00584 (inactive) | -10.5% (inactive) | -46.9% (inactive)
CC1CN(C(=O)CSc2nnc(-c3ccncc3)n2-c2ccccc2)CC(C)O1 (stereo not drawn) | 447 | 2.9% (inactive) | 4% (inactive) | 101% | 71.2% (active) | 124% | -0.605 (inactive) | 5.9e-06 (inactive) | 0.00638 (inactive) | 20.7% (inactive) | 24.3% (inactive)
CCN(CC)S(=O)(=O)c1ccc2[nH]cc(C(=O)NCCC3=CCCCC3)c(=O)c2c1 | 344 | 8.4% (inactive) | -4.1% (inactive) | 71.6% | 96.3% (active) | 91% | -0.498 (inactive) | -4.6e-05 (inactive) | 0.00467 (inactive) | 12% (inactive) | 6.76% (inactive)
Cc1cc(C)n(CC(=O)O)n1 | 341 | -1.8% (inactive) | -4.2% (inactive) | 102% | -49.5% (inactive) | 121% | -0.317 (inactive) | -5.4e-05 (inactive) | 0.0047 (inactive) | 12.8% (inactive) | 18.3% (inactive)
O=C(O)C1CC=CCC1C(=O)NCc1ccccc1 (stereo not drawn) | 625 | 6% (inactive) | -11% (inactive) | 107% | -28.4% (inactive) | 107% | -0.41 (inactive) | 3.8e-06 (inactive) | 0.00502 (inactive) | 10% (inactive) | 11.4% (inactive)
Cc1ccc2[nH]c(=O)c(CN(Cc3ccc4c(c3)OCO4)Cc3nnnn3Cc3ccco3)cc2c1 | 638 | 2.2% (inactive) | -15.3% (inactive) | 94.1% | -74.1% (inactive) | 122% | -0.622 (inactive) | -7e-06 (inactive) | 0.00625 (inactive) | 9.33% (inactive) | 12.2% (inactive)
Cc1cc(=O)n(CCO)c(O)c1C#N | 735 | 0.3% (inactive) | -6.8% (inactive) | 94% | -22.2% (inactive) | 110% | -0.351 (inactive) | 8.2e-06 (inactive) | 0.00309 (inactive) | 18.6% (inactive) | 15% (inactive)
O=C(NCC1CCCO1)C1CCN(S(=O)(=O)c2cccc3cccnc23)CC1 (stereo not drawn) | 651 | -5% (inactive) | 6.8% (inactive) | 104% | -63.2% (inactive) | 114% | -0.516 (inactive) | 1.4e-05 (inactive) | 0.00614 (inactive) | 10.7% (inactive) | 25.3% (inactive)
